Data reported in article PMC5540273 (PLoS ONE, 2017).

Columns and labels:
ERK8 = system: T1, ERK8
T1 construct: gene MAPK15
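Further: kd values determined as follow-up on hits from a single-replicate KINOMEscan panel screen.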

Cn1cncc1-c1ccc2ncnc(Nc3ccc(OCc4ccccc4)cc3)c2c1 [GW320571]
Kd (EIF2AK1): > 10000 nM | Kd (ERBB2): 41 nM

Nc1ncnc2[nH]c(-c3ccccc3)nc12 [AH5015]
Kd (EIF2AK1): > 10000 nM

COc1cc(Nc2nccc(N3CCC(NC(=O)Nc4cc(C)ccc4C)C3)n2)cc(OC)c1OC (stereo not drawn) [GSK1379762]
Kd (EPHB6): 1100 nM

COc1ccc(CNC(=O)NC2CCN(c3ccnc(Nc4cc(OC)c(OC)c(OC)c4)n3)C2)cc1 (stereo not drawn) [GSK1379748]
Kd (EPHB6): 180 nM

Cl.O=C(Nc1cccc(-c2nn3ncccc3c2-c2ccnc(Nc3cccnc3)n2)c1)c1c(F)cccc1F [GSK312879]
Kd (ERBB2): 29 nM | Kd (ERBB4): 64 nM

Cl.NC(=O)c1cccc(Nc2nccc(Nc3ccc(Oc4cccc(Cl)c4)c(Cl)c3)n2)c1 [GW659008]
Kd (ERBB3): 260 nM

O=C(Nc1n[nH]c2nc(-c3nccs3)c(Br)cc12)C1CC1 [SB-742251]
Kd (ERK8): 870 nM

NC(=O)c1nnc2ccccc2c1N
Kd (FGFR3): > 10000 nM

O=C(Nc1ccccc1)Nc1cccc(Oc2ccc3nccn3n2)c1
Kd (FLT1): 91 nM

Cn1ccc2ncnc(Oc3ccc(NC(=O)Nc4ccccc4)cc3)c21
Kd (FLT1): 350 nM
